Sfp inh = inhibitors of Bacillus subtilis Sfp phosphopantetheinyl transferase; Q9F4F7; Biochemical Sfp PPTase activity, qHTS; Potency, µM, inactives show largest response in the series, negative = inhibition, most hits filed as inhibitors; 310,000 tested, 3.5% active; AID 1490;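 further: the enzyme is Sfp with the accession as filed and its product quenches rhodamine fluorescence; 0% = enzyme reaction without inhibitor and -100% = no enzyme wells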
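Buffer: 50 mM Hepes-Na pH 7.6, 10 mM MgCl2, 0.01% Nonidet P-40, 0.01% BSA. Enzyme 15 nM, pre-exposed to compound 15 min; substrates then added and fluorescence change tracked over 30 min.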
PLK1 PBD block = inhibitors of human PLK1 polo-box domain binding | P53350 | AID 720504 | Plk1 PBD binding of FITC phosphopeptide, fluorescence polarization | Potency, µM, without a hit: max response, negative = inhibition, usual class: inhibitors | 360,000 tested, 2.8% active; further: series mostly up to about 57 µM; nearly all actives have a fitted effect of over 65% in size
Target sequence (P53350 whole entry, looked up, the tested form may be a part): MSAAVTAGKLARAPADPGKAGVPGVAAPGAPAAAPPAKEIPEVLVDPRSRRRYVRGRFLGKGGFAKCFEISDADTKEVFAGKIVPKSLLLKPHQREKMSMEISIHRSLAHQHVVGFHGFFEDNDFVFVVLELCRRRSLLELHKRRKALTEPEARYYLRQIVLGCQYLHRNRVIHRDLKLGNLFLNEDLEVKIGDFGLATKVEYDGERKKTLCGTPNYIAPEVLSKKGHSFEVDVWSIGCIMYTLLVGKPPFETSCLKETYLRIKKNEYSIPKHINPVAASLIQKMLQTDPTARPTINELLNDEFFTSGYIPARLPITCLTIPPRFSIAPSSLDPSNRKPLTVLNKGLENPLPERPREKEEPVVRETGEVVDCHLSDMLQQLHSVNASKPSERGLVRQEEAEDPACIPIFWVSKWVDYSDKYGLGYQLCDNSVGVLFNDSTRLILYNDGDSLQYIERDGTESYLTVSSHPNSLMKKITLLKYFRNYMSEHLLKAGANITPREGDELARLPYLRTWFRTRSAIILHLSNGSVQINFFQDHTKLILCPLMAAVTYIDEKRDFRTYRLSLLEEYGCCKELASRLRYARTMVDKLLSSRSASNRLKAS
ALOX12 inh = blocks human arachidonate 12S-lipoxygenase | P18054 | purified 12hLO, xylenol orange hydroperoxide absorbance | Potency, µM (titrated, usually from 108 µM), for the others: at the top dose activity change, negative = inhibition, usual class: inhibitors | 580,000 tested, 1.1% active | AID 1671190
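Hydroperoxide product was detected by ferrous iron/xylenol orange as the 573 to 405 nm absorbance ratio. Arachidonic acid at 40 uM (final) was turned over for 30 min at room temperature by 150 nM human 12hLO, pH 7.0 Hepes buffer, after 15 min compound preincubation.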
VDR inhibitor = vitamin D3 receptor (human) inhibition; P11473; VDR-SRC2-3 peptide fluorescence polarization, 2 h; Potency, µM, inactives show max response, negative = inhibition, most hits filed as inhibitors; 400,000 tested, 0.93% active
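Signal is fluorescence polarization, reporting how far test compounds block the interaction of VDR with the SRC2-3 coregulator peptide after a 2 h room-temperature incubation.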
* marks the source's active call; other numbers are inactive results; ? = inconclusive; nt = not tested or not shown; [ ] = dose if it differs, or a comment. Only some compounds are listed: those with a hit (about 4.2% of all), similar ones and a draw of the others. The call rests on the fitted dose curve; in most records, active means well fitted curve in the direction sought with a large enough effect; inconclusive means small, poorly fitted or top-dose-only effect, or another doubt; inactive means no such curve, though single readings can be large; an effect the other way counts as inactive or inconclusive. Unless noted, on the % scale 0 is the no-effect control and ±100 the full control effect; potency means the concentration at half of the fitted maximal effect.

SMILES	Sfp inh	PLK1 PBD block	ALOX12 inh	VDR inhibitor
COc1ccc(NC(=O)C2=C(C)Nc3nc(SCc4ccc(C)cc4C)nn3C2c2cccc(OC)c2OC)cc1 (configuration not stated)	nt	nt	-8%	5%
CC(C)NC(=O)c1ccc(F)cc1	nt	nt	-17%	nt
C/C(=N\Nc1ccc([N+](=O)[O-])cc1[N+](=O)[O-])c1cc2c(ccc3ccccc32)oc1=O	-13%	nt	nt	nt
Cc1cccc(N(CC(=O)NC2CC3CCC2C3)S(=O)(=O)c2ccccc2)c1 (configuration not stated)	-2%	5%	484%	16%
Cc1cc(NS(=O)(=O)c2ccc(Nc3nc(-c4sc(N)nc4C)cs3)cc2)no1	50µM*	30µM*	nt	?
COc1cccc(CN2CCSCC2)c1	-20%	-3%	-26%	1%
COc1ccc(-c2coc3cc(OC(C)=O)c(OC)cc3c2=O)cc1	nt	-7%	2%	2%
O=C(CN1C(=O)CSc2ccccc21)Nc1ccc2c(c1)OCCO2	-7%	27µM*	5%	-10%
O=C(CSc1nnc2c(n1)[nH]c1ccccc12)Nc1ccc2c(c1)OCO2	45µM*	27µM*	-33%	-8%
Cc1ccc(CS(=O)(=O)Cc2ccc(C(=O)NCc3ccccn3)o2)cc1	50µM*	-2%	10%	7%
O=C(CCNS(=O)(=O)c1ccc(Br)cc1)NC1CCN(Cc2ccccc2)CC1	7%	-10%	?	1%
CCSc1nnc(Cn2c(=O)sc3ccccc32)n1-c1ccccc1C	-2%	-3%	302%	-4%
O=C(Nc1cccnc1)c1cc(-c2ccc(Cl)c(Cl)c2)on1	-7%	0%	16%	-6%
O=C(CSc1nccn(-c2ccc(F)c(F)c2)c1=O)NC1CCCC1	nt	-27%	5%	-15%
COc1cc(C(=S)N2CCOCC2)cc(OC)c1OS(=O)(=O)c1ccc(Cl)cc1	45µM*	13µM*	?	89µM*
CC(=O)c1ccc(NC(=O)N[C@H]2CO[C@H]3[C@@H]2OC[C@@H]3n2nnnc2Oc2ccc(-n3ccnc3)cc2)cc1	nt	nt	87%	nt
COc1ccccc1CNC(=O)c1c(N)n(CCCN2CCOCC2)c2nc3ccccc3nc12	56µM*	0%	-25%	8%
COc1ccc(C(=O)n2nc(-c3ccccc3)nc2N)cc1OC	79µM*	-9%	-9%	3%
O=C(Cc1cccs1)N1CCN(c2ccc([N+](=O)[O-])cc2)CC1	17%	-17%	?	-10%
O=C(CN1C(=O)CCC1=O)Nc1ccc(Br)cc1	11%	-1%	45µM*	3%
CCOC(=O)c1sc(NC(=S)NC(=O)CC(C)C)cc1C	?	27µM*	?	-30%
Cc1cc(NC(=O)c2cc(F)c(F)cc2Cl)no1	20%	-7%	0%	-13%
CCCc1[nH]nc2c1C(c1ccc(OC)c(CSC3=NCCS3)c1)C(C#N)=C(N)O2 (configuration not stated)	79µM*	?	?	-20%
CCC(=O)Nc1ccc2nc(C3CC3)n(Cc3ccc(C(C)(C)C)cc3)c(=O)c2c1	2%	12µM*	13%	?
COc1ccc(S(=O)(=O)Nc2ccc3c(c2)OCO3)cc1	-4%	-4%	5%	2%
SMILES	Sfp inh	PLK1 PBD block	ALOX12 inh	VDR inhibitor
CN(C)C(=O)CCN1CCOCC1	2%	24µM*	12%	6%
C=CCOc1ccc(C2/C(=C(\O)c3ccc4c(c3)OCCO4)C(=O)C(=O)N2CCCN2CCOCC2)cc1 (configuration not stated)	-5%	?	?	-7%
CC(C)c1ccccc1OCCNC(=S)NC(=O)c1cccnc1	3%	-1%	40µM*	0%
CCCCC[n+]1ccn(-c2nc3ccccc3nc2[N-]S(=O)(=O)c2ccc(C)cc2)c1	56µM*	-15%	0%	-4%
CC(=O)Oc1ccc(C(=O)[C@H]2[C@H]3C(=O)N(c4ccc(C)cc4C)C(=O)[C@H]3[C@@H]3C=CC=NN32)cc1	50µM*	-17%	?	8%
CCOC(=O)C(=NC(C)CC)NNc1ccc(Br)cc1 (configuration not stated)	-3%	-11%	28µM*	4%
Fc1cc2[nH]c(=S)[nH]c2c(Br)c1N1CCSCC1	50µM*	27µM*	0%	-14%
CN(C)S(=O)(=O)c1cccc(NC(=O)COC(=O)c2cc(-c3cccc(Br)c3)nc3ccccc23)c1	6%	6%	-3%	6%
CC(=O)Nc1ccc(S(=O)(=O)Nc2cccn(Cc3ccc(C)cc3)c2=O)cc1	6%	-16%	0%	-14%
Cc1cccc(C(=O)Nc2nnc(-c3ccncc3)o2)c1	15%	-4%	1%	-1%
CCN(CC(=O)Nc1ccc(NC(C)=O)cc1)CC(=O)Nc1ccc(Cl)c(Cl)c1	56µM*	0%	-11%	-10%
Cc1ccc(N=Cc2ccc(N(C)C)cc2)c(C)c1	nt	nt	3%	nt
O=c1[nH]c(/C=C\c2ccccc2F)nc(O)c1[N+](=O)[O-]	17%	-6%	0%	?
c1nc(NC2CCNCC2)c2cc(-c3ccoc3)ccc2n1	-12%	nt	?	20µM*
CC(C)C(c1nnnn1C(C)(C)C)N1CCN(c2cccc(Cl)c2)CC1 (configuration not stated)	8%	3µM*	-10%	-3%
COc1cc(CNCc2ccccn2)ccc1OCc1cccc(Cl)c1	79µM*	3%	1%[57.4 µM]	2%
Cc1c(Cl)cccc1NC(=S)Nc1ccccn1	13%	2%	?	-9%
O=C(Nc1ccc(Cl)cc1)Nc1ccccc1Sc1ncc([N+](=O)[O-])s1	50µM*	8.4µM*	0%	10µM*
C=CCOC(=O)C1=C(C)NC(=S)C(C#N)(CC=C)C1c1ccccc1Cl (configuration not stated)	14%	1%	-4%	-7%
O=C1Nc2ccc(-c3ccccc3F)cc2C(=O)N2CCN(C(=O)c3ccco3)C[C@@H]12	nt	nt	0%[176 µM]	nt
CCOC(=O)N/N=C/c1ccc(OCCSc2ccc(Cl)cc2)c(OCC)c1	-14%	-5%	-2%	0%
CC(=O)N1CCN(C(=O)CC2OC(=O)c3ccccc32)CC1 (configuration not stated)	-23%	27µM*	0%	?
O=C(Cn1ccc2cc(S(=O)(=O)N3CCCCCC3)ccc21)NCc1ccco1	nt	nt	-35%	nt
O=C(CCC(=O)c1cccs1)OCC(=O)c1ccc(F)cc1	nt	2%	1%	-18%
O=C1CC(NNC(=O)c2ccccc2)C(=O)N1 (configuration not stated)	11%	1%	-3%	4%
COc1cc(OC)c([N+](=O)[O-])cc1/C=N/NC(=O)c1ccncc1	35µM*	?	-3%	-7%
C=CCn1c(C)cc(-c2csc(NC)n2)c1C	25µM*	-8%	-28%	12%
O=C(c1ccco1)N1CCN(Cc2cc(=O)c(OCc3cccc(F)c3)co2)CC1	nt	8%	-5%	-3%
COc1cccc(OC)c1C(=O)Nc1ccccc1Sc1ccccc1	nt	3%	4%	-7%
Cc1ccc(/C=C/C(=O)NCCc2c[nH]c3ccccc23)o1	28µM*	-18%	?	-3%

Screening results (PubChem BioAssay)
